DRD3 antagonist = antagonists of human D3 dopamine receptor; D3R cells, DiscoveRx beta-arrestin luminescence, antagonist mode; stronger effect = lower value; max response, negative = inhibition, %; 360,000 tested, 2.5% active; in the data active means max response below about -50%; inconclusive means no clear call, values can overlap the other calls
Target sequence (P35462 whole entry, looked up): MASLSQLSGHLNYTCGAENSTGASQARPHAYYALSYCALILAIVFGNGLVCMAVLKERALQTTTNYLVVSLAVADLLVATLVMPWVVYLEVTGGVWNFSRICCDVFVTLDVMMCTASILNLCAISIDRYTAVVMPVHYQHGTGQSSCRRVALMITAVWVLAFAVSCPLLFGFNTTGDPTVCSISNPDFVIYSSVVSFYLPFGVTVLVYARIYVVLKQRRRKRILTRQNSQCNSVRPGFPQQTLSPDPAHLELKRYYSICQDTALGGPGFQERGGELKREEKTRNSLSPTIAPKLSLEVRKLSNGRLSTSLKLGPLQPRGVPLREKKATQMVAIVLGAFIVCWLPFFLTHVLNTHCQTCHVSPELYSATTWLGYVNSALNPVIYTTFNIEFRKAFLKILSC
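Cells expressing the human receptor were seeded at 1500 cells/well, incubated overnight at 37 degrees C in 5% CO2, then exposed to library compounds with dopamine controls for 90 minutes at 37 degrees C before luminescent detection.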
ATXN2 expr inh = inhibitors of ATXN2 expression | HEK-293 ATXN2-luciferase reporter, luminescence, 24 h | Potency, µM (series often up to 57 µM), hits mostly inhibitors | 360,000 tested, 0.72% active | AID 1745845; further: nearly all actives have a fitted effect of over 55% in size
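ATXN2-luciferase reporter cells (luciferase flanked by upstream and downstream ATXN2 gene portions) were treated 24 h at 37 °C with compounds at up to 57 uM. SteadyGlo luminescence gave expression; GF-AFC fluorescence gave viability.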
S2 tox = viability counter-screen for ATXN expression inhibitors; S2 cells (HEK-293 line with an ATXN2-luciferase reporter) viability, CellTiter-Fluor protease fluorescence, 24 h; Potency, µM (doses to about 56.7 µM), actives largely listed as cytotoxic; 400,000 tested, 0.49% active; further: nearly all actives have a fitted effect of over 40% in size
Integrin act MD = activators of alpha7 integrin expression for muscular dystrophy. Potency, µM (doses to about 38.3 µM), hits mostly activators. alpha7betagal myoblasts, beta-gal FDG fluorescence, 48 h. 350,000 tested, 0.064% active; further: nearly all actives have a fitted effect of over 60% in size
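alpha7betagal+/- myoblasts (passage 13, 250/well) treated 48 h at 37C with compounds at 1:260 dilution of DMSO stock. Lysed, then beta-galactosidase activity read as FDG fluorescence (ex 480/em 540) after 30 min, with pre-read for autofluorescence.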
DRD3 agonist = activates the human D3 dopamine receptor; 410,000 tested, 0.58% active; P35462; D3R DiscoveRx beta-arrestin cells, luminescence, 90 min; AID 652048; max activation, %; in the data active means max activation above about 30%
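Agonist-mode cell screen: cells plated at 1500/well and incubated overnight at 37 °C, then exposed to library compounds for 90 min at 37 °C. Detection reagent was added for 30–60 min at room temperature, and luminescence was read.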
IL-1B inflam inh = blocks inflammasome-driven IL-1 beta release | 360,000 tested, 4.7% active | THP-1 LPS/ATP IL-1B secretion, AlphaLISA, 16 h; stronger effect = lower value | activity change, % at 57.5 µM; in the data active means activity change below about -50%; inconclusive means mostly about -30% to -49%
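Secreted IL-1B measured by AlphaLISA bead assay after 16 h compound exposure of THP-1 cells; compounds (final up to 57.5 uM) added 1 h before LPS (250 ng/mL) and ATP (1.25 mM) stimulation; lower signal means less secretion.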
Large screens that a line does not name were inactive; ! = a repeat was not active. In the library only some 7% were active in any assay of this set; here they are far more common. Unless noted, the call rests on the fitted dose curve; in most records, active means well fitted curve in the direction sought with a large enough effect; inconclusive means small, poorly fitted or top-dose-only effect, or another doubt; inactive means no such curve, though single readings can be large; an effect the other way counts as inactive or inconclusive.

COc1ccc(CCN(C)C2CCCN(C(=O)CCSC)C2)cc1OC (stereo not drawn)	none
C=CCn1c(SCc2ccc([N+](=O)[O-])cc2)nnc1C(C)NC(=O)c1ccccc1 (stereo not drawn)	S2 tox inconclusive
CCOc1ccc(-c2cc(C(=O)NCCCn3ccnc3)c3ccccc3n2)cc1	S2 tox inconclusive
Oc1ccccc1CNc1ccc(Br)cn1	IL-1B inflam inh -113.8
CCc1cc(C(=O)NNC(=O)CCl)sc1C	S2 tox 28µM (no result: ATXN2 expr inh)
COc1ccc(C(=O)NC(C)c2nc3ccccc3[nH]2)cc1OC (stereo not drawn)	none
CCCCCOC(=O)Cn1c(=O)oc2ccccc21	none
CSc1nnc(NC(=O)c2nc(S(=O)(=O)Cc3ccccc3F)ncc2Cl)s1	S2 tox inconclusive, IL-1B inflam inh -101
CC1=NN(C(N)=S)C(=O)C1N=Nc1ccc(O)cc1 (stereo not drawn)	DRD3 antagonist -66
O=C(COC(=O)C1CCN(S(=O)(=O)c2cccc3cccnc23)CC1)c1ccc(F)cc1	DRD3 antagonist -52
CCOc1ccc(C(=O)c2ccc([N+](=O)[O-])cc2Cl)cc1	none
Cc1ccc(S(=O)(=O)N2CCN(C(=O)CSC(=S)N3CCCC3)CC2)c(C)c1	ATXN2 expr inh inconclusive, S2 tox inconclusive
CCC(CC)C(=O)NCCc1ccc(F)cc1	S2 tox inconclusive
N#Cc1ccc(NC(=O)Nc2ccc(Cl)cc2)cc1	ATXN2 expr inh inconclusive, S2 tox inconclusive, IL-1B inflam inh -110
O=C(CN1C2CCCC1CC(NC(=O)c1ccccc1)C2)Nc1ccccc1 (stereo not drawn)	none
CSc1ccc(C(=O)C2CCCN(C(=O)c3ccc4c(c3)no[n+]4[O-])C2)cc1 (stereo not drawn)	S2 tox 14µM, IL-1B inflam inh -67 (no result: ATXN2 expr inh)
O=C1C=C(N(CCO)Cc2ccccc2)c2ccccc2C1=O	DRD3 antagonist inconclusive, ATXN2 expr inh 27µM, IL-1B inflam inh -98 (no result: S2 tox)
CCOc1ccc(CCN2C(=S)N([C@@H](Cc3ccc(O)cc3)CN3CCC[C@@H]3CN3C(=S)NC[C@@H]3Cc3ccccc3)C[C@@H]2Cc2ccccc2)cc1	none (no result: Integrin act MD)
CCN(C(=O)c1ccccc1Cl)c1ccccc1	none
COc1cc(OC)c2c(C)cc(=O)oc2c1C(CCN1CCN(c2ccccc2)CC1)c1ccc2c(c1)OCO2 (stereo not drawn)	S2 tox inconclusive
O=C(Nc1ccc(OC(F)(F)F)cc1)c1noc2c1CCCC2	none (no result: DRD3 antagonist, ATXN2 expr inh, S2 tox, Integrin act MD, IL-1B inflam inh)
CC(=O)N1CCOc2ccc(S(=O)(=O)N3CCC(C(=O)NCc4ccccc4)CC3)cc21	none
Nc1cccc2c1C(=O)N(C1CCC(=O)NC1=O)C2=O (stereo not drawn)	none (no result: DRD3 antagonist, S2 tox, Integrin act MD, DRD3 agonist, IL-1B inflam inh)
COc1ccccc1NS(=O)(=O)c1cccc(C(=O)NCC(c2cccs2)N(C)C)c1 (stereo not drawn)	DRD3 antagonist -85, Integrin act MD inconclusive
CCN(CC)CCn1c2c(c(SCC(=O)Nc3ccc(C)c(F)c3)nc1=O)CCCC2	IL-1B inflam inh inconclusive
Clc1ccc(N/N=C/c2cccnc2)cc1	IL-1B inflam inh -62
CN1C(=O)C2(CCCCC2)C1c1ccccc1 (stereo not drawn)	DRD3 antagonist -76.5
CC(=O)Nc1ccccc1NC(=O)c1ccc(C)cc1C	S2 tox inconclusive
CCc1ccc([C@@H]2CC=C(C(=O)O)[C@H](c3ccc(C(C)(C)C)cc3)N2S(=O)(=O)c2ccc(C)cc2)cc1	ATXN2 expr inh inconclusive, DRD3 agonist 31.3 (no result: S2 tox)
CCCCC(O)(CCCC)C(=O)N/N=C(\C)c1ccc(Cl)cc1	IL-1B inflam inh -53.9
NC(=O)c1ccc(NC(=O)CSc2nnc(-c3ccccn3)n2N)cc1	S2 tox inconclusive (no result: ATXN2 expr inh)
Cc1ccc(CN2CCN(c3ccccn3)CC2)s1	DRD3 antagonist inconclusive, DRD3 agonist 60
CN(C)Cc1cc(C(C)(C)c2cc(CN(C)C)c(O)c(CN(C)C)c2)cc(CN(C)C)c1O	ATXN2 expr inh inconclusive, IL-1B inflam inh -62
O=[N+]([O-])c1c(Nc2ccc(O)cc2)cc(Cl)c2nonc12	DRD3 antagonist -161, IL-1B inflam inh -101 (no result: ATXN2 expr inh, S2 tox)
Cn1cc(CN2CCCC(C(=O)c3cc(F)ccc3F)C2)c2ccccc21 (stereo not drawn)	DRD3 antagonist -64, ATXN2 expr inh inconclusive, S2 tox inconclusive, IL-1B inflam inh -71
Cc1ccc(C)c(NC(=O)CSc2n[nH]c(-c3ccccn3)n2)c1	ATXN2 expr inh 18µM, S2 tox inconclusive
O=c1[nH]c2cccnc2n1-c1cccc([N+](=O)[O-])c1	none
Cc1ccc(C(=O)Nc2ccccc2C(=O)O)cc1S(=O)(=O)NCc1ccccc1	none
CCC(NC(=O)CC[C@H]1O[C@@H](n2cc(C)c(=O)[nH]c2=O)C[C@@H]1O)c1ccccc1 (stereo partly drawn)	none
OC(c1ccc(F)cc1)c1nc(-c2ccccc2)cs1 (stereo not drawn)	none (no result: Integrin act MD)
CCOc1ccccc1C(=O)N[C@H](C(=O)Nc1nc2c(s1)CCCC2)C(C)C	DRD3 antagonist -74.2, IL-1B inflam inh inconclusive
COc1ccc(CNC(=O)c2cccc(C)c2[N+](=O)[O-])cc1	none
CCCNC(=O)c1ccc2c(=O)c(O)c(-c3ccc(F)cc3)[nH]c2c1	ATXN2 expr inh inconclusive
CC1(C)Cc2c(oc3ncn4ncnc4c23)CO1	none
COC(=O)[C@H](CCSC)NC(=O)Cn1ccc(N)nc1=O	DRD3 antagonist -51
COc1ccc(-c2sc3ccc(OC)cc3c2-c2ccc(O)cc2)cc1	ATXN2 expr inh inconclusive, S2 tox inconclusive, IL-1B inflam inh -63
O=C(c1ccc2ccccc2c1)C1CCCN(C(=O)c2cccnc2)C1 (stereo not drawn)	none
COc1ccc(C(CNC(=O)c2cc3c(s2)CCC(C)C3)N2CCOCC2)cc1 (stereo not drawn)	DRD3 antagonist -103
Cc1ccc(C)c(N2CCN(CC3CCCCC3)CC2)c1	DRD3 antagonist -56.6, S2 tox inconclusive
Nc1c(Cl)cc(-c2[nH]c3cc(C(=O)NCCO)ccc3c(=O)c2O)cc1Cl	DRD3 agonist 34.6 (no result: S2 tox)
Cc1sc2ncnc(N3CCN(C(=O)c4ccco4)CC3)c2c1C	none
O=C(Nc1ccc(F)cc1)N1CCN(CCc2ccccc2)CC1	none
O=C1CN(C(=O)COC(=O)C2CCN(S(=O)(=O)c3ccccc3C(F)(F)F)CC2)c2ccccc2N1	none
Cc1ccc(C)c(Sc2ccc(NC(=O)CCN3C(=O)NC4(CCCC4)C3=O)cc2)c1	ATXN2 expr inh inconclusive, S2 tox inconclusive
COc1ccccc1NC(=O)c1cc2ccccc2o1	none
COc1ccc(/C=C\C(=O)NCC(=O)N/N=C/c2ccc(O)cc2O)cc1	S2 tox inconclusive (no result: ATXN2 expr inh)
CC1CCN(C(=O)c2[nH]cnc2C(=O)N2CCN(C(=O)OC(C)(C)C)CC2)CC1	none
CCC1CCCCN1CCCNC(=O)Cn1nc(-c2ccc(C)cc2)ccc1=O (stereo not drawn)	none
N#Cc1ccc(S(=O)(=O)N2CCCN(c3nc4ccc(Cl)cc4s3)CC2)cc1	none
CCN(CC)CC(O)CN1c2ccccc2Sc2ccccc21 (stereo not drawn)	IL-1B inflam inh -68

Assay outcomes: PubChem, National Center for Advancing Translational Sciences (NCATS)
